Source: the supplement of paper PMC10849652
The full data set covers some 8,800 targets. This sample favours those with a hit. About 0.5% of all pairs of compound and target were hits.

Legend:
Assay in all cases: log2 fold change, soluble protein after heating vs DMSO (PISA); higher = thermal stabilisation; K562 lysate, 10 uM; active = over 0.2 and 3.5 SD of the protein, either way, in both replicates (recomputed)
crizotinib = compound: C[C@@H](Oc1cc(-c2cnn(C3CCNCC3)c2)cnc1N)c1c(Cl)ccc(F)c1Cl [crizotinib]
Outline: (§1)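 K562 pellets were dounce-homogenised in PBS pH 7.4 with 1 mM MgCl2, and the crude extract at 1 mg/mL protein was treated with 10 μM compound for 30 min. Aliquots were heated for 3 min across 48°C-58°C, pooled, and brought to 0.5% NP-40 at 4°C; soluble protein was the supernatant after 21,000xg for 90 min. Soluble protein was quantified by TMTpro 16plex LC-MS/MS with channel sums equalised, and reported as log2 fold change in thermal stability against DMSO controls, with values from duplicates.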

doramapimod = compound: Cc1ccc(-n2nc(C(C)(C)C)cc2NC(=O)Nc2ccc(OCCN3CCOCC3)c3ccccc23)cc1 [doramapimod]
Outline: as §1

pictilisib = compound: CS(=O)(=O)N1CCN(Cc2cc3nc(-c4cccc5[nH]ncc45)nc(N4CCOCC4)c3s2)CC1 [pictilisib]
Outline: as §1

duvelisib = compound: C[C@H](Nc1ncnc2nc[nH]c12)c1cc2cccc(Cl)c2c(=O)n1-c1ccccc1 [duvelisib]
Outline: as §1

bafetinib = compound: Cc1ccc(NC(=O)c2ccc(CN3CC[C@H](N(C)C)C3)c(C(F)(F)F)c2)cc1Nc1nccc(-c2cncnc2)n1 [bafetinib]
Outline: as §1

[1] = compound: C[C@H](C1=CC=C(C=C1)C(=O)NC2=C3C=CNC3=NC=C2)N
Outline: as §1

gandotinib = compound: Cc1cc(Nc2cc(CN3CCOCC3)c3nc(C)c(Cc4ccc(Cl)cc4F)n3n2)n[nH]1 [gandotinib]
Outline: as §1

[2] = compound: Cc1cccc(CC(=O)N2CCc3c2ccc(-c2cn(C)c4ncnc(N)c24)c3F)n1
Outline: as §1

tozasertib = compound: Cc1cc(Nc2cc(N3CCN(C)CC3)nc(Sc3ccc(NC(=O)C4CC4)cc3)n2)n[nH]1 [tozasertib]
Outline: as §1

Measured: log2 fold change

CDAN1 (UniProt H3BPZ6)
inactive: crizotinib 0.118 | doramapimod 0.059

B3GALT6 (UniProt Q96L58)
UniProt Q96L58, sequence (Q96L58 whole entry, looked up): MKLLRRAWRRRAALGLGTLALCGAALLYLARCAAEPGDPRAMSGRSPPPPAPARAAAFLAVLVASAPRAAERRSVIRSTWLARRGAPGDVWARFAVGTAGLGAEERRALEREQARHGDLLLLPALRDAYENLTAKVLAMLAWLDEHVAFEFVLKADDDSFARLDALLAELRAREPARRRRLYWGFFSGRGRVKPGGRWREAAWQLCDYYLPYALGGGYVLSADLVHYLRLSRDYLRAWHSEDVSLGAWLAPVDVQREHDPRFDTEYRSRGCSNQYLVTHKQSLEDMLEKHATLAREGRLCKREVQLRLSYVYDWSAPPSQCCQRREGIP
inactive: pictilisib -0.047 | crizotinib -0.123 | duvelisib 0.045 | doramapimod 0.1 | bafetinib -0.066

BMT2 (UniProt Q1RMZ1)
UniProt Q1RMZ1, sequence (Q1RMZ1 whole entry, looked up): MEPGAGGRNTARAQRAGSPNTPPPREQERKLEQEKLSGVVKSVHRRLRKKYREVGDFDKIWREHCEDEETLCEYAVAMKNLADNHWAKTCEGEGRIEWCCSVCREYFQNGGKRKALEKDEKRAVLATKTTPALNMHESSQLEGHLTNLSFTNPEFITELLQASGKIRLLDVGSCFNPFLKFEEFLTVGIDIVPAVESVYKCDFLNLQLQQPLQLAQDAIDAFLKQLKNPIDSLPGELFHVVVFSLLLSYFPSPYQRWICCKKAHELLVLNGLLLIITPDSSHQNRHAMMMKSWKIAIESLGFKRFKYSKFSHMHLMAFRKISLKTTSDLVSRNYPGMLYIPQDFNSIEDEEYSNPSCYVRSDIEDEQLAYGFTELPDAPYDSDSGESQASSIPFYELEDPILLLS
inactive: [1] 0.116 | gandotinib -0.124 | [2] -0.056

ATG10 (UniProt Q9H0Y0)
UniProt Q9H0Y0, sequence (Q9H0Y0 whole entry, looked up): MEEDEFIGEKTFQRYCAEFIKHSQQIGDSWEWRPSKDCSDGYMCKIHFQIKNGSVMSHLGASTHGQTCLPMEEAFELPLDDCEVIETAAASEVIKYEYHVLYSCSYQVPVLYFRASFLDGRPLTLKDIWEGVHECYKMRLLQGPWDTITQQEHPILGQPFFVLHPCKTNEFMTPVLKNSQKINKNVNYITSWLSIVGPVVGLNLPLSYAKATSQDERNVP
inactive: pictilisib -0.051 | crizotinib -0.008 | [1] 0.021 | duvelisib 0.065 | gandotinib -0.023 | tozasertib -0.087 | doramapimod -0.014 | bafetinib 0.012 | [2] 0.063
